From ChEMBL document CHEMBL3433997, “St. Jude Leishmania screening dataset” (2016) come the findings set out here.

Each structure is given as a SMILES string.

What all share (type): functional
Experiment [1] concerns the target Solute carrier family 2, facilitated glucose transporter member 1 (Homo sapiens) (UniProt P11166). Kind of experiment: ST_JUDE_LEISH: Cytotoxicity at 2uM final concentration against transgenic Leishmania Mexicana promastigotes LmGLUT1 that are glucose transport deficient and complemented with the human glucose transporter GLUT1. Activity is measured by DNA content using SYBR green in vitro.

Experiment [2] concerns the target Hexose transporter 1 (Plasmodium falciparum) (UniProt O97467). Kind of experiment: ST_JUDE_LEISH: Cytotoxicity at 2uM final concentration against transgenic Leishmania Mexicana promastigotes LmPfHT that are glucose transport deficient and complemented with the Plasmodium falciparum hexose transporter. Activity is measured by DNA content using SYBR green in vitro.

Experiment [3] deals with Glucose transporter (Leishmania mexicana) (UniProt O61059). Kind of experiment: ST_JUDE_LEISH: Cytotoxicity at 2uM final concentration against transgenic Leishmania Mexicana promastigotes LmGT2 that are glucose transport deficient and complemented with the L. Mexicana glucose transporter 2. Activity is measured by DNA content using SYBR green in vitro.

Chain of Solute carrier family 2, facilitated glucose transporter member 1 (Homo sapiens) (P11166 whole entry): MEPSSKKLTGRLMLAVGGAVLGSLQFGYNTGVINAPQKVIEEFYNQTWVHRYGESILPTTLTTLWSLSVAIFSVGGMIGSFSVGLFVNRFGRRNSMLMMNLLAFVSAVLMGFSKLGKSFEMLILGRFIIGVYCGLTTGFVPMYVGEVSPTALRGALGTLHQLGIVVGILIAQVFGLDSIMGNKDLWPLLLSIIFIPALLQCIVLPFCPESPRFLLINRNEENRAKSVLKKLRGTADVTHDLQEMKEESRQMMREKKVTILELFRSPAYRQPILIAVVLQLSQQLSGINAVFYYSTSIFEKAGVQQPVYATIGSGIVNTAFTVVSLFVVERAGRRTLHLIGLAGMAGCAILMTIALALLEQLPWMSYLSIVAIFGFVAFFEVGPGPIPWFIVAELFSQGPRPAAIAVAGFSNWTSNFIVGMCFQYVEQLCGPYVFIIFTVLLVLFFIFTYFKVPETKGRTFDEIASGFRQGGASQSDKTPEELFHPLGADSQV

For `CC(C)CC1c2[nH]c3ccccc3c2CCN1C(=O)CCc1ccccc1` (stereo not given), the inhibition – broadly, the drop in the measured response relative to a control, in per cent – was found to be 5.53% in experiment [1], 5.28% in experiment [2] and 4.41% in experiment [3].
Take `CC(=O)CCc1ccc(OCCN(Cc2ccccc2C(F)(F)F)c2ccc(C#N)c(C(F)(F)F)c2)cc1`: the results for the inhibition in experiment [1], in experiment [2] and in experiment [3] were 3.66%, 4.24% and 2.73%, respectively.
As for `CCCCn1c(=N)c(C(=O)NCc2cccnc2)cc2c(=O)n3cccc(C)c3nc21`, the inhibition turned out to be 4.38% in experiment [1], 5.85% in experiment [2] and 2.74% in experiment [3].
The matching figures for `CC[C@H](NC(=O)c1c(CN2CCC(N3CCCCC3)CC2)c(-c2ccccc2)nc2c(Cl)c(O)ccc12)c1ccccc1`: 7.43%, 6.81% and 6.04%.
The matching figures for `CC(=O)Nc1ccc(CN(Cc2ccc(C)cc2)Cc2cccc(Oc3ccccc3)c2)cc1`: 2.75%, 3.12% and 2.62%.
On the same counts, the results for `CC(C)(C)Nc1cc(C2CC2)nc(-c2ccccn2)n1` are 2.01%, 4.26% and 3.05%.
In the case of `CN(C)c1ccnc2ccc(NC(=O)Nc3ccnc4ccccc34)cc12`, the inhibition is 1.93% in experiment [1], 2.58% in experiment [2] and 1.09% in experiment [3].
On the same counts, the results for `CCCN(CCC)CCCNc1ccc(C(=O)Nc2ccc(C(C)C)cc2)cc1[N+](=O)[O-]` are 32.7%, 22.2% and 13.2%.
In the case of `CCOC(=O)C(=O)N1c2ccc(OCC)cc2-c2c(ssc2=S)C1(C)C`, the inhibition is -0.01% in experiment [1], 0.3% in experiment [2] and 6.04% in experiment [3].
On to `CCCNC[C@@H](O)[C@H](Cc1ccccc1)NC(=O)c1cc(NCC)cc(N2CCCC2=O)c1`, for which the inhibition in experiment [1] came to 1.25%; in experiment [2], 2.29%; in experiment [3], 0.72%.
The matching figures for `COc1ccccc1NC(=O)Nc1cccc(-c2cccc(-c3nc4cc(C(F)(F)F)ccc4[nH]3)c2)c1`: -1.22%, -0.1% and 0.05%.
On the same counts, the results for `O=S(=O)(NCCN1CCCC1)c1cccc(-c2cccc(CNCCc3cccs3)c2)c1` are 11.7%, 12% and 8.7%.
The matching figures for `CSc1ccc(NC(=O)Nc2cc(C)nc3ccccc23)cc1Br`: -2.43%, 0.36% and 0.36%.
Take `CCCNCc1ccc(-c2ccc(CN(C(=O)c3nn(-c4ccccc4)nc3C)C3CC3)cc2)nc1`: the inhibition in experiment [1] stood at 0.19%; in experiment [2], 0.58%; in experiment [3] it was 0.38%.
As for `CCCc1ccc(NC(=O)c2ccc(CN3CCCN(Cc4ccc(OC)cc4)CC3)cc2)cc1`, the inhibition in experiment [1] is -1.19%; in experiment [2] it was -0.55%; in experiment [3], -0.74%.
On the same counts, the results for `COC(=O)CNC(c1ccccc1)c1cc(Br)ccc1NC(=O)c1ccccc1Br` (stereo not given) are 7.18%, 16.3% and 5.19%.
The matching figures for `Cc1noc(-c2ccc3c(c2)CCN(CCC2CCC(NC(=O)c4cc5ccccc5[nH]4)CC2)CC3)n1` (stereo not given): 2.93%, 2.28% and 1.98%.
The matching figures for `CCOc1cc(C)ccc1C1CCN(CCCCNC(=O)c2cccc(-c3ccc(C(F)(F)F)cc3)c2)CC1`: 1.54%, 2.27% and 2.69%.
Consider `Cc1ccc(N2CCN(CCCCNC(=O)c3ccc(NC(=O)c4ccc(Cl)cc4)cc3)CC2)c(C)c1`, for which the inhibition in experiment [1] was 3.93%; in experiment [2], 5.9%; in experiment [3], 2.64%.
With `CCc1cc2c(Sc3nnc(N)s3)ncnc2s1`, the results for the inhibition in experiment [1], in experiment [2] and in experiment [3] were 2.44%, 0.05% and -5.69%, respectively.
Turning to `COc1ccccc1-n1ccnc1SCC(=O)Nc1cccc(C(F)(F)F)c1`, the results for the inhibition in experiment [1], in experiment [2] and in experiment [3] were 3.36%, 1.61% and 2.6%, respectively.
The matching figures for `Cn1c(NC(=O)C2CCC(CNC(=O)c3ccc(O)c(-c4cccc([N+](=O)[O-])c4)c3)CC2)nc2ccccc21` (stereo not given): 1.57%, 2.47% and 2.44%.
On the same counts, the results for `COCCNCc1ccc(-c2cccc(CNC3CCN(Cc4ccccc4)CC3)c2)cc1` are 4%, 3.16% and 4.77%.
On the same counts, the results for `O=C(Nc1ccc(OC2CCN(Cc3ccccc3)C2)c(Cl)c1)c1ccco1` (stereo not given) are 5.7%, 6.46% and 4.97%.
With `CC(C)Sc1nc2c(c(=O)n1CCc1ccccc1)C1(CCCCC1)Cc1ccccc1-2`, the inhibition in experiment [1] was -1.26%; in experiment [2], -1.14%; in experiment [3], -0.83%.
On to `O=C(NCCCCCN1CCC(c2c[nH]c3ccccc23)CC1)c1ccc(-c2ccccc2)nc1`, for which the inhibition in experiment [1] amounted to 2.41%; in experiment [2], 2.42%; in experiment [3], 2.97%.
On the same counts, the results for `CCS(=O)(=O)c1ccc(/C(=N/OC)c2ccc[nH]2)cc1` are 0.36%, 0.06% and 0.42%.
The matching figures for `COc1ccc2nccc([C@@H](O)CN3CCC(NCc4nc5c([N+](=O)[O-])cccc5[nH]4)CC3)c2c1`: 2.43%, 2.99% and 1.31%.
With `COc1ccc(NC(=O)/C=C/c2ccccc2Cl)cc1OCCN1CCC(Cc2cc3ccccc3[nH]2)CC1`, the figures for the inhibition in experiment [1], in experiment [2] and in experiment [3] were 3.32%, 1.85% and -2.57%, respectively.
The matching figures for `N#CN1CC[C@@H](NS(=O)(=O)Cc2ccc(Cl)c(Cl)c2)C1`: 5.72%, 4.08% and 4.15%.
With `O=C(Cn1c(CCc2cccc(F)c2F)nc(=O)c2ccccc21)N(CCN1CCCC1)Cc1ccc(-c2ccc(C(F)(F)F)cc2)cc1`, the inhibition is 0.45% in experiment [1], 0.38% in experiment [2] and -4.3% in experiment [3].
`O=C(NCCc1ccccc1)N(Cc1cccc(-c2ccc(CNCCc3ccccc3)cc2)c1)C1CCN(Cc2ccccc2)CC1`: the figures for the inhibition in experiment [1], in experiment [2] and in experiment [3] were 0.95%, -0.75% and 0.12%, respectively.
In the case of `COc1cc(N(Cc2ccc(F)cc2)C(=O)c2ccc(-c3ccccc3)cc2)ccc1OCCN1CCCC1`, the inhibition in experiment [1] amounted to 9.7%; in experiment [2], 5.41%; in experiment [3], 7.12%.
For the molecule `COC(=O)c1cc(C(O)CNC(C)CCCc2ccccc2)ccc1O` (stereo not given), the inhibition was 0.96% in experiment [1], -0.05% in experiment [2] and -0.85% in experiment [3].
For the molecule `COc1ccccc1-c1cccc(CNC2CCN(CC3Cn4c(=O)ccc5ccc(F)c3c54)CC2)c1` (stereo not given), the inhibition in experiment [1] worked out at 15%; in experiment [2], 31.3%; in experiment [3], 54.7%.
